From PubChem BioAssay AID1159580 (chemical genetic matrix, 2015)
About 2,000 (36%) of roughly 5,500 compounds were called active. Another 18% or so got no clear call; they are omitted. No stated cut-off is given here; in the data, active means normalized growth mostly below about 0.91 (no sharp cut-off); inconclusive means no clear call, values can overlap the other calls; inactive means mostly above about 0.92. The list shows a part of the results.

Experiment: chemical genetic growth profiling, strain panel (AID 1159580);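 further: tested at 20 µM; growth read once vehicle control cultures reached saturation at 30 °C; 1 = growth at the plate median or of vehicle wells; lower values mean less growth of the strain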
Settings: growth OD

Measured: normalized growth

COS(C)(=O)=O
inactive: S. cerevisiae deletion strains, locus YJR075W, strain HOC1, active compounds read low 1.01 | S. cerevisiae deletion strains, locus YKL009W, strain mrt4, active compounds read low 1.03 | S. cerevisiae deletion strains, locus YKL068W, active compounds read low 1.01 | S. cerevisiae deletion strains, locus YKL085W, strain MDH1 (second series), active compounds read low 1.02 | S. cerevisiae deletion strains, locus YKL085W, strain MDH1, active compounds read low 1.02 | S. cerevisiae deletion strains, locus YKL160W, strain elf1, active compounds read low 1 | S. cerevisiae deletion strains, locus YKL190W, strain CNB1, active compounds read low 1 | S. cerevisiae deletion strains, locus YKR001C, strain vps1, active compounds read low 1.01 | S. cerevisiae deletion strains, locus YKR026C, strain gcn3, active compounds read low 0.996 | S. cerevisiae deletion strains, locus YKR091W, strain srl3, active compounds read low 0.993 | S. cerevisiae deletion strains, locus YLL001W, strain dnm1, active compounds read low 0.996 | S. cerevisiae deletion strains, locus YLL026W, active compounds read low 0.996 | S. cerevisiae deletion strains, locus YLL041C, strain sdh2, active compounds read low 1 | S. cerevisiae deletion strains, locus YLR027C, strain aat2, active compounds read low 0.97 | S. cerevisiae deletion strains, locus YLR039C, strain RIC1, active compounds read low 1.07 | S. cerevisiae deletion strains, locus YLR058C, strain SHM2, active compounds read low 1.01 | S. cerevisiae deletion strains, locus YLR102C, strain apc9, active compounds read low 1.01 | S. cerevisiae deletion strains, locus YLR113W, strain HOG1, active compounds read low 0.983 | S. cerevisiae deletion strains, locus YLR221C, strain rsa3, active compounds read low 0.961 | S. cerevisiae deletion strains, locus YLR258W, strain gsy2, active compounds read low 1.03 | S. cerevisiae deletion strains, locus YLR262C, strain YPT6 (second series), active compounds read low 0.997 | S. cerevisiae deletion strains, locus YLR262C, strain YPT6, active compounds read low 1.06 | S. cerevisiae deletion strains, locus YLR268W, strain sec22, active compounds read low 0.973 | S. cerevisiae deletion strains, locus YLR320W, strain mms22, active compounds read low 0.954 | S. cerevisiae deletion strains, locus YLR330W, strain CHS5, active compounds read low 1.01 | S. cerevisiae deletion strains, locus YLR342W, strain FKS1 (second series), active compounds read low 1.08 | S. cerevisiae deletion strains, locus YLR342W, strain FKS1, active compounds read low 0.992 | S. cerevisiae deletion strains, locus YLR357W, strain rsc2, active compounds read low 0.935 | S. cerevisiae deletion strains, locus YLR370C, strain arc18, active compounds read low 1 | S. cerevisiae deletion strains, locus YLR371W, strain rom2, active compounds read low 1.02 | S. cerevisiae deletion strains, locus YLR384C, strain iki3, active compounds read low 0.982 | S. cerevisiae deletion strains, locus YLR418C, strain cdc73, active compounds read low 0.95 | S. cerevisiae deletion strains, locus YML016C, strain PPZ1, active compounds read low 1 | S. cerevisiae deletion strains, locus YML032C, strain rad52, active compounds read low 1.03 | S. cerevisiae deletion strains, locus YML120C, strain ndi1, active compounds read low 1 | S. cerevisiae deletion strains, locus YML124C, strain tub3, active compounds read low 1.01 | S. cerevisiae deletion strains, locus YMR058W, strain fet3, active compounds read low 1.02 | S. cerevisiae deletion strains, locus YMR078C, strain ctf18, active compounds read low 1.02 | S. cerevisiae deletion strains, locus YMR125W, strain sto1, active compounds read low 0.992 | S. cerevisiae deletion strains, locus YMR129W, active compounds read low 0.997 | S. cerevisiae deletion strains, locus YMR205C, strain PFK2, active compounds read low 1 | S. cerevisiae deletion strains, locus YMR223W, strain ubp8, active compounds read low 1.05 | S. cerevisiae deletion strains, locus YMR231W, strain pep5, active compounds read low 0.985 | S. cerevisiae deletion strains, locus YMR263W, strain SAP30, active compounds read low 0.995 | S. cerevisiae deletion strains, locus YMR307W, strain GAS1, active compounds read low 1.05 | S. cerevisiae deletion strains, locus YNL067W, strain RPL9B, active compounds read low 1 | S. cerevisiae deletion strains, locus YNL071W, strain lat1, active compounds read low 1 | S. cerevisiae deletion strains, locus YNL128W, strain TEP1, active compounds read low 0.987 | S. cerevisiae deletion strains, locus YNL153C, strain GIM3, active compounds read low 0.976 | S. cerevisiae deletion strains, locus YNL183C, strain NPR1, active compounds read low 1 | S. cerevisiae deletion strains, locus YNL209W, strain ssb2, active compounds read low 1.01 | S. cerevisiae deletion strains, locus YNL233W, strain BNI4, active compounds read low 0.99 | S. cerevisiae deletion strains, locus YNL248C, strain rpa49, active compounds read low 0.998 | S. cerevisiae deletion strains, locus YNL250W, strain rad50, active compounds read low 1.02 | S. cerevisiae deletion strains, locus YNL271C, strain bni1, active compounds read low 1.02 | S. cerevisiae deletion strains, locus YNL298W, strain CLA4, active compounds read low 1.02 | S. cerevisiae deletion strains, locus YNL307C, strain MCK1, active compounds read low 1.03 | S. cerevisiae deletion strains, locus YNL322C, strain KRE1 (second series), active compounds read low 0.976 | S. cerevisiae deletion strains, locus YNL322C, strain KRE1, active compounds read low 1.01 | S. cerevisiae deletion strains, locus YNR049C, strain mso1, active compounds read low 0.995 | S. cerevisiae deletion strains, locus YNR052C, strain pop2, active compounds read low 1.03 | S. cerevisiae deletion strains, locus YOL006C, strain TOP1, active compounds read low 1.03 | S. cerevisiae deletion strains, locus YOL012C, strain htz1 0.976 | S. cerevisiae deletion strains, locus YOL147C, strain pex11, active compounds read low 1.01 | S. cerevisiae deletion strains, locus YOR001W, strain rrp6, active compounds read low 0.942 | S. cerevisiae deletion strains, locus YOR061W, strain CKA2, active compounds read low 1 | S. cerevisiae deletion strains, locus YOR069W, strain VPS5, active compounds read low 1.01 | S. cerevisiae deletion strains, locus YOR070C, strain gyp1, active compounds read low 0.989 | S. cerevisiae deletion strains, locus YOR080W, strain dia2, active compounds read low 0.986 | S. cerevisiae deletion strains, locus YOR083W, strain WHI5, active compounds read low 1.01 | S. cerevisiae deletion strains, locus YOR106W, strain vam3, active compounds read low 1.03 | S. cerevisiae deletion strains, locus YOR136W, strain idh2, active compounds read low 1.01 | S. cerevisiae deletion strains, locus YOR144C, strain elg1, active compounds read low 1 | S. cerevisiae deletion strains, locus YOR184W, strain ser1, active compounds read low 1.05 | S. cerevisiae deletion strains, locus YOR231W, strain MKK1, active compounds read low 0.987 | S. cerevisiae deletion strains, locus YOR265W, strain rbl2, active compounds read low 0.999 | S. cerevisiae deletion strains, locus YOR270C, strain vph1, active compounds read low 0.981 | S. cerevisiae deletion strains, locus YOR290C, strain snf2, active compounds read low 0.995 | S. cerevisiae deletion strains, locus YOR316C, strain cot1, active compounds read low 1.02 | S. cerevisiae deletion strains, locus YPL051W, strain arl3, active compounds read low 1.02 | S. cerevisiae deletion strains, locus YPL055C, strain LGE1, active compounds read low 0.968 | S. cerevisiae deletion strains, locus YPL078C, strain atp4, active compounds read low 1.01 | S. cerevisiae deletion strains, locus YPL106C, strain sse1, active compounds read low 0.99 | S. cerevisiae deletion strains, locus YPL240C, strain hsp82, active compounds read low 0.995 | S. cerevisiae deletion strains, locus YPL241C, strain CIN2, active compounds read low 1 | S. cerevisiae deletion strains, locus YPL256C, strain CLN2, active compounds read low 0.99 | S. cerevisiae deletion strains, locus YPR119W, strain clb2, active compounds read low 1 | S. cerevisiae deletion strains, locus YPR141C, strain kar3, active compounds read low 1.02 | S. cerevisiae deletion strains, locus YPR163C, strain tif3, active compounds read low 1 | S. cerevisiae deletion strains, locus YPR167C, strain met16, active compounds read low 1.01 | S. cerevisiae deletion strains, strain wtn01, active compounds read low 0.981 | S. cerevisiae strains, strain wild type, active compounds read low 1.01
